Results reported in PMC11062922 (Nature Chemical Biology, 2023).
Like-named read-outs stand apart in the source and are kept apart here.

Legend:
Set-up in all cases: species or system human, MV4-11 + K-562 + COLO205 + SK-N-BE2 + OVCAR-8
ACVR1B = details: read-out: apparent Kd; compound concentrations:100 nM and 1000 nM (sheet 'Samples'); n = 1
GAK = details: read-out: apparent Kd; compound concentrations:100 nM and 1000 nM (sheet 'Samples'); n = 1
NQO2 = details: read-out: apparent Kd; compound concentrations:100 nM and 1000 nM (sheet 'Samples'); n = 1
PRKD2 = details: read-out: apparent Kd, n = 1
RIPK2 = details: read-out: apparent Kd; compound concentrations:100 nM and 1000 nM (sheet 'Samples'); n = 1
TGFBR1 = details: read-out: apparent Kd; compound concentrations:100 nM and 1000 nM (sheet 'Samples'); n = 1
TGFBR2 = details: read-out: apparent Kd; compound concentrations:100 nM and 1000 nM (sheet 'Samples'); n = 1
TNIK = details: read-out: apparent Kd, n = 1
ACVR2B = details: read-out: apparent Kd, n = 1
PIP4K2C = details: read-out: apparent Kd; compound concentrations: 100 nM and 1000 nM (sheet 'Samples'), CATDS: 0.38663089306687698; n = 1
ADCK1 = details: read-out: apparent Kd, compound concentrations: 100 nM and 1000 nM (sheet 'Samples'), n = 1
AKT1 = details: read-out: apparent Kd; compound concentrations: 100 nM and 1000 nM (sheet 'Samples'), CATDS: 4.32167355318668E-2; n = 1
AKT2 = details: read-out: apparent Kd; compound concentrations: 100 nM and 1000 nM (sheet 'Samples'), CATDS: 4.9283792774051899E-2; n = 1
BTK = details: read-out: apparent Kd; compound concentrations: 100 nM and 1000 nM (sheet 'Samples'), CATDS: 5.4009737115297697E-2; n = 1
CDC42BPG = details: read-out: apparent Kd; compound concentrations: 100 nM and 1000 nM (sheet 'Samples'), CATDS: 4.9090451053861402E-2; n = 1
CSNK1A1 = details: read-out: apparent Kd; compound concentrations: 100 nM and 1000 nM (sheet 'Samples'), CATDS: 4.23666657347909E-2; n = 1
CSNK1E = details: read-out: apparent Kd, compound concentrations: 100 nM and 1000 nM (sheet 'Samples'), n = 1
CSNK1G3 = details: read-out: apparent Kd; compound concentrations: 100 nM and 1000 nM (sheet 'Samples'), CATDS: 4.2624276708998099E-2; n = 1
IARS = details: read-out: apparent Kd; compound concentrations: 100 nM and 1000 nM (sheet 'Samples'), CATDS: 4.0140361212157798E-2; n = 1
MAPK14 = details: read-out: apparent Kd; compound concentrations: 100 nM and 1000 nM (sheet 'Samples'), CATDS: 5.21130062125853E-2; n = 1
OPA1 = details: read-out: apparent Kd; compound concentrations: 100 nM and 1000 nM (sheet 'Samples'), CATDS: 4.7870015182345502E-2; n = 1
PIK3CD = details: read-out: apparent Kd; compound concentrations: 100 nM and 1000 nM (sheet 'Samples'), CATDS: 0.15137185396719799; n = 1
PIM1 = details: read-out: apparent Kd; compound concentrations: 100 nM and 1000 nM (sheet 'Samples'), CATDS: 5.1032643222322503E-2; n = 1
PIM2 = details: read-out: apparent Kd; compound concentrations: 100 nM and 1000 nM (sheet 'Samples'), CATDS: 0.19635235530270301; n = 1
RAB14 = details: read-out: apparent Kd; compound concentrations: 100 nM and 1000 nM (sheet 'Samples'), CATDS: 4.5308660485802198E-2; n = 1
RPS6KA3 = details: read-out: apparent Kd; compound concentrations: 100 nM and 1000 nM (sheet 'Samples'), CATDS: 4.2284934101133903E-2; n = 1
RPS6KA6 = details: read-out: apparent Kd; compound concentrations: 100 nM and 1000 nM (sheet 'Samples'), CATDS: 6.3682849838720093E-2; n = 1
SRC = details: read-out: apparent Kd; compound concentrations: 100 nM and 1000 nM (sheet 'Samples'), CATDS: 4.8588200967613397E-2; n = 1
STK3 = details: read-out: apparent Kd; compound concentrations: 100 nM and 1000 nM (sheet 'Samples'), CATDS: 4.1174689810954603E-2; n = 1
TAOK1 = details: read-out: apparent Kd; compound concentrations: 100 nM and 1000 nM (sheet 'Samples'), CATDS: 5.56620194527895E-2; n = 1
ADK = details: read-out: apparent Kd; compound concentrations: 100 nM and 1000 nM (sheet 'Samples'), CATDS: 4.5787667935106503E-2; n = 1
CDK4 = details: read-out: apparent Kd; compound concentrations: 100 nM and 1000 nM (sheet 'Samples'), CATDS: 4.6312693671670499E-2; n = 1
CSNK1D = details: read-out: apparent Kd; compound concentrations: 100 nM and 1000 nM (sheet 'Samples'), CATDS: 7.6669822847603902E-2; n = 1
MAP4K5 = details: read-out: apparent Kd; compound concentrations: 100 nM and 1000 nM (sheet 'Samples'), CATDS: 6.0957264613737197E-2; n = 1
PRKACA = details: read-out: apparent Kd; compound concentrations: 100 nM and 1000 nM (sheet 'Samples'), CATDS: 6.9210809350161107E-2; n = 1
PRKACB = details: read-out: apparent Kd; compound concentrations: 100 nM and 1000 nM (sheet 'Samples'), CATDS: 6.0886440238293899E-2; n = 1
PRKCD = details: read-out: apparent Kd; compound concentrations: 100 nM and 1000 nM (sheet 'Samples'), CATDS: 6.5587395591723996E-2; n = 1
PRKCQ = details: read-out: apparent Kd; compound concentrations: 100 nM and 1000 nM (sheet 'Samples'), CATDS: 0.20872331441348899; n = 1
PRKD3 = details: read-out: apparent Kd; compound concentrations: 100 nM and 1000 nM (sheet 'Samples'), CATDS: 0.24703755989756301; n = 1
RPS6KB1 = details: read-out: apparent Kd; compound concentrations: 100 nM and 1000 nM (sheet 'Samples'), CATDS: 6.31408503509263E-2; n = 1
MAP3K1 = details: read-out: apparent Kd; compound concentrations:100 nM and 1000 nM (sheet 'Samples'); n = 1
SLK = details: read-out: apparent Kd; compound concentrations:100 nM and 1000 nM (sheet 'Samples'); n = 1
STK10 = details: read-out: apparent Kd; compound concentrations:100 nM and 1000 nM (sheet 'Samples'); n = 1
[1] = compound concentrations:100 nM and 1000 nM (sheet 'Samples')

In the case of `c1ccc(-c2n[nH]cc2-c2ccnc(-c3ccc(OCCn4ccnc4)cc3)c2)nc1` [GW711782X], the potency estimated from few doses (ACVR1B) is reported as 245 nM, the potency estimated from few doses (GAK) is reported as 1350 nM and the potency estimated from few doses (NQO2) is reported as 71.1 nM. It also gave a potency estimated from few doses (PRKD2; [1]) of 2160 nM, a potency estimated from few doses (RIPK2) of 801 nM and a potency estimated from few doses (TGFBR1) of 82 nM. For the same compound, the potency estimated from few doses (TGFBR2) was 719 nM and the potency estimated from few doses (TNIK; [1]) was 873 nM.

`Cl.NC(=O)c1cccc(Nc2nccc(Nc3cccc(F)c3)n2)c1` [GW759710A] gave a potency estimated from few doses (ACVR2B; compound concentrations: 100 nM and 1000 nM (sheet 'Samples'), CATDS: 0.70743681093709798) of 450 nM and a potency estimated from few doses (PIP4K2C) of 1730 nM.

With `COc1cccc(C2=C(c3cn(C)c4ccc(Cl)cc34)C(=O)NC2=O)c1` [RO3300230-000] the potency estimated from few doses (ADCK1; CATDS: 4.1233669692049897E-2) was 1860 nM, the potency estimated from few doses (AKT1) was 1650 nM and the potency estimated from few doses (AKT2) was 1210 nM. It also gave a potency estimated from few doses (BTK) of 993 nM, a potency estimated from few doses (CDC42BPG) of 1220 nM and a potency estimated from few doses (CSNK1A1) of 1730 nM. It also gave a potency estimated from few doses (CSNK1E; CATDS: 3.8720748933532501E-2) of 2230 nM, a potency estimated from few doses (CSNK1G3) of 1710 nM and a potency estimated from few doses (IARS) of 2010 nM. It also gave a potency estimated from few doses (MAPK14) of 1070 nM, a potency estimated from few doses (OPA1) of 1290 nM and a potency estimated from few doses (PIK3CD) of 189 nM. It also gave a potency estimated from few doses (PIM1) of 1120 nM, a potency estimated from few doses (PIM2) of 133 nM and a potency estimated from few doses (RAB14) of 1460 nM. It also gave a potency estimated from few doses (RPS6KA3) of 1740 nM, a potency estimated from few doses (RPS6KA6) of 723 nM and a potency estimated from few doses (SRC) of 1250 nM. For the same compound, the potency estimated from few doses (STK3) was 1870 nM and the potency estimated from few doses (TAOK1) was 935 nM.

Compound `Cc1n[nH]c2ccc(-c3cc(OC[C@@H](N)Cc4c[nH]c5ccccc45)cnc3-c3ccoc3)cc12.Cc1n[nH]c2ccc(-c3cc(OC[C@@H](N)Cc4c[nH]c5ccccc45)cnc3-c3ccoc3)cc12.O=C(O)C(F)(F)F.O=C(O)C(F)(F)F.O=C(O)C(F)(F)F` [GSK562689A] has a potency estimated from few doses (ADCK1; CATDS: 4.4524563972159897E-2) of 2150 nM, a potency estimated from few doses (ADK) of 1830 nM and a potency estimated from few doses (CDK4) of 1720 nM. For the same compound, the potency estimated from few doses (CSNK1D) was 302 nM, the potency estimated from few doses (CSNK1E; CATDS: 6.5483605156218705E-2) was 464 nM and the potency estimated from few doses (MAP4K5) was 577 nM. The potency estimated from few doses (PRKACA) was 396 nM, the potency estimated from few doses (PRKACB) was 579 nM and the potency estimated from few doses (PRKCD) was 462 nM. It also gave a potency estimated from few doses (PRKCQ) of 41.7 nM, a potency estimated from few doses (PRKD2; compound concentrations: 100 nM and 1000 nM (sheet 'Samples'), CATDS: 0.17196563894613301) of 57.2 nM and a potency estimated from few doses (PRKD3) of 32.3 nM. It also gave a potency estimated from few doses (RPS6KB1) of 518 nM and a potency estimated from few doses (TNIK; compound concentrations: 100 nM and 1000 nM (sheet 'Samples'), CATDS: 0.113919393065207) of 123 nM.

`C[C@@H](Oc1cc(-n2cnc3cc(-c4ccnc(N5CCN(C)CC5)c4)ccc32)sc1C(N)=O)c1ccccc1Cl` [GSK641502A] was tested, and the potency estimated from few doses (ACVR2B; [1]) was 732 nM, the potency estimated from few doses (MAP3K1) was 603 nM and the potency estimated from few doses (SLK) was 1940 nM. The potency estimated from few doses (STK10) was 1120 nM.
